Values without a mark were called inactive. Inconclusive results are not listed. Entries that show only a call come without a potency. Calls of active or inactive are those of the source. Unless noted, calls come from the whole dose curve; as a rule, active = well fitted curve in the direction sought with a large enough effect in the repeat runs; inconclusive = weak or mixed curves; inactive = no such curve, though single readings can be large; an effect the other way counts as inactive or inconclusive.
Tests used:
[1] = qHTS assay to identify small molecule agonists of H2AX (AID 1224845; active = well fitted activation curve with a large enough effect in the signal ratio in the repeat runs, not every such curve was filed as active; the % refers to the signal ratio)
How it was run: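 Phospho-H2AX Ser139 measured by HTRF (ex 320 nm; em 665 and 620 nm) after 24 hr antibody incubation. Compounds, 15 concentrations, 0.76% DMSO, were applied to CHO-K1 cells for 3hr at 37C before lysis.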

[2] = qHTS assay to identify small molecule agonists of the hypoxia (HIF-1) signaling pathway (AID 1224846; active = well fitted activation curve with a large enough effect in the signal ratio in the repeat runs, not every such curve was filed as active; the % refers to the signal ratio)
How it was run: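 Hypoxia-pathway activation was scored as increased beta-lactamase from an HRE-controlled reporter in ME-180 cells; plated at 2,000 cells per well with 0.5% dialyzed FBS, they were exposed 17 hrs to compounds and then given CCF4-AM.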

[3] = qHTS assay to identify small molecule agonists of H2AX - cell viability counter screen (AID 1224847; calls by dose curve; note: top concentration of the series differs between compounds; nearly all actives have a fitted effect of over 30% in size)
How it was run: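 Compounds tested at 15 concentrations were incubated 3 hr at 37C with wild-type CHO-K1 cells; cellular ATP-based luminescence (CellTiter-Glo) indicated viability.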

[4] = qHTS RealTime-Glo MT Cell Viability Assay in HepG2 cells - 24 hour (AID 1224867); note: nearly all actives have a fitted effect of over 50% in size
How it was run: (§1)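 HepG2 cells were seeded at 600 cells/well together with NanoLuc luciferase and a cell-permeant prosubstrate, preincubated 5 h at 37 C/5% CO2, then pin-dosed with compounds in DMSO. Nonlytic luminescence from viable cells was read at each time point.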

[5] = qHTS RealTime-Glo MT Cell Viability Assay in HEK293 cells - 32 hour (AID 1224868); note: nearly all actives have a fitted effect of over 50% in size; note: potency is the fitted concentration of half-maximal effect
How it was run: (§2)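 HEK293 cells were seeded at 600 cells/well together with NanoLuc luciferase and cell-permeant prosubstrate, preincubated 5 h at 37 C/5% CO2, then given compound in DMSO by pintool. Luminescence from viable-cell prosubstrate reduction was read repeatedly over 40 h.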

[6] = A CellTox Green Cytotoxicity Assay to monitor cytotoxicity in HEK293 cells - 0 hour (AID 1224869); note: nearly all actives have a fitted effect of over 50% in size
How it was run: (§3)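 Seeding of HEK293 cells together with cytotoxicity dye preceded a 5 h incubation at 37 C/5% CO2. Test compounds in DMSO were then added and fluorescence monitored across 40 h.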

[7] = qHTS RealTime-Glo MT Cell Viability Assay in HepG2 cells - 40 hour (AID 1224870); note: nearly all actives have a fitted effect of over 50% in size
How it was run: (§4)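 Real-time viability: cells seeded at 600 per well together with NanoLuc and cell-permeant prosubstrate, compounds added after 5 h incubation. Luminescence tracked at 0, 8, 16, 24, 32 and 40 h of exposure.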

[8] = A CellTox Green Cytotoxicity Assay to monitor cytotoxicity in HEK293 cells - 40 hour (AID 1224871); note: nearly all actives have a fitted effect of over 45% in size; note: potency is the fitted concentration of half-maximal effect
How it was run: as §3

[9] = qHTS RealTime-Glo MT Cell Viability Assay in HEK293 cells - 16 hour (AID 1224872); note: nearly all actives have a fitted effect of over 50% in size; note: potency is the fitted concentration of half-maximal effect
How it was run: as §2

[10] = qHTS RealTime-Glo MT Cell Viability Assay in HEK293 cells - 40 hour (AID 1224874); settings: RealTime-Glo luminescence; max response: hits give low values; note: nearly all actives have a fitted effect of over 50% in size; note: potency is the fitted concentration of half-maximal effect
How it was run: (§5)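 Tox21 screen in HEK293 using RealTime-Glo MT chemistry, with cells and reagent co-dispensed. Luminescence proportional to viable cell number was captured at intervals during 40 h compound exposure at 37 C.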

[11] = A CellTox Green Cytotoxicity Assay to monitor cytotoxicity in HEK293 cells - 24 hour (AID 1224875); note: nearly all actives have a fitted effect of over 45% in size
How it was run: as §3

[12] = A CellTox Green Cytotoxicity Assay to monitor cytotoxicity in HepG2 cells - 24 hour (AID 1224878); note: nearly all actives have a fitted effect of over 45% in size; note: potency is the fitted concentration of half-maximal effect
How it was run: (§6)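 Nonlytic assay: viable cells exclude the dye, so fluorescence scales with cell death. HepG2 at 600 cells/well, compounds added after 5 h, signal read across 40 h.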

[13] = A CellTox Green Cytotoxicity Assay to monitor cytotoxicity in HepG2 cells - 40 hour (AID 1224879); note: nearly all actives have a fitted effect of over 40% in size; note: potency is the fitted concentration of half-maximal effect
How it was run: as §6

[14] = qHTS RealTime-Glo MT Cell Viability Assay in HEK293 cells - 0 hour (AID 1224880); note: top concentration of the series differs between compounds; nearly all actives have a fitted effect of over 45% in size
How it was run: as §5

[15] = qHTS assay to identify small molecule antagonists of the estrogen related receptor (ERR) signaling pathway from Tox21 library (AID 1224848); note: nearly all actives have a fitted effect of over 50% in size; note: potency is the fitted concentration of half-maximal effect
How it was run: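 Antagonist-mode screen of the Tox21 10K library in an NTP-provided ERR reporter cell line; 18 h compound exposure at 37 C, luminescence measured with ONE-Glo.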

[16] = qHTS RealTime-Glo MT Cell Viability Assay in HepG2 cells - 8 hour (AID 1224873); note: nearly all actives have a fitted effect of over 55% in size
How it was run: as §4

[17] = qHTS RealTime-Glo MT Cell Viability Assay in HepG2 cells - 32 hour (AID 1224877); note: nearly all actives have a fitted effect of over 55% in size; note: potency is the fitted concentration of half-maximal effect
How it was run: as §1

[18] = A CellTox Green Cytotoxicity Assay to monitor cytotoxicity in HepG2 cells - 16 hour (AID 1224876); note: nearly all actives have a fitted effect of over 45% in size; note: potency is the fitted concentration of half-maximal effect
How it was run: as §6

[19] = qHTS assay to identify small molecule agonists of the estrogen related receptor (ERR) signaling pathway from Tox21 library (AID 1224849; calls by dose curve; note: nearly all actives have a fitted effect of over 15% in size); settings: ERR reporter cell line, ONE-Glo luciferase, 18 h; at 92.4 µM (top of the series) unless noted
How it was run: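 Six hours post-seeding at 37 C/5% CO2, ERR cells receive DMSO-solubilised compounds; after 18 h at 37 C, ONE-Glo reagent is applied and luminescence recorded.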

**Q.** Which Potency [1] does the source give for `Nc1ncn([C@H]2C[C@H](O)[C@@H](CO)O2)c(=O)n1` here?
**A.** inactive

**Q.** What about the Potency [2] of the same compound?
**A.** inactive

**Q.** What about the Potency [3] of the same compound?
**A.** inactive

**Q.** What about the Potency [4] of the same compound?
**A.** inactive

**Q.** What about the Potency [5] of the same compound?
**A.** inactive

**Q.** And the Potency [6]?
**A.** inactive

**Q.** What about the Potency [7] of the same compound?
**A.** inactive

**Q.** And the Potency [8]?
**A.** inactive

**Q.** What about the Potency [9] of the same compound?
**A.** inactive

**Q.** And the max response [10]?
**A.** 2.14%

**Q.** And the Potency [11]?
**A.** inactive

**Q.** What about the Potency [12] of the same compound?
**A.** inactive

**Q.** What about the Potency [13] of the same compound?
**A.** inactive

**Q.** What about the Potency [14] of the same compound?
**A.** inactive

**Q.** With `COc1ccc(C)cc1[N+](=O)[O-]` as the compound, how does the Potency [1] read?
**A.** inactive

**Q.** And the Potency [2]?
**A.** inactive

**Q.** And the Potency [3]?
**A.** inactive

**Q.** And the Potency [15]?
**A.** inactive

**Q.** What about the Potency [4] of the same compound?
**A.** inactive

**Q.** And the Potency [5]?
**A.** inactive

**Q.** And the Potency [8]?
**A.** inactive

**Q.** And the Potency [9]?
**A.** inactive

**Q.** What about the Potency [16] of the same compound?
**A.** inactive

**Q.** What about the max response [10] of the same compound?
**A.** -4.46%

**Q.** And the Potency [11]?
**A.** inactive

**Q.** And the Potency [17]?
**A.** inactive

**Q.** And the Potency [12]?
**A.** inactive

**Q.** And the Potency [13]?
**A.** inactive

**Q.** And the Potency [14]?
**A.** inactive

**Q.** For `CNCCCN1c2ccccc2CCc2ccccc21`, which Potency [1] is on record?
**A.** inactive

**Q.** And the Potency [3]?
**A.** inactive

**Q.** What about the Potency [6] of the same compound?
**A.** inactive

**Q.** What about the Potency [16] of the same compound?
**A.** inactive

**Q.** And the Potency [11]?
**A.** inactive

**Q.** What about the Potency [18] of the same compound?
**A.** 26.8 µM (active)

**Q.** And the Potency [12]?
**A.** 26.8 µM (active)

**Q.** And the Potency [13]?
**A.** 26.8 µM (active)

**Q.** What about the Potency [14] of the same compound?
**A.** inactive

**Q.** Which Potency [2] does the source give for `CCN(CC)CCNc1ccc(CNC=O)c2sc3ccc(OC)cc3c(=O)c12` here?
**A.** inactive

**Q.** What about the Potency [3] of the same compound?
**A.** inactive

**Q.** What about the Potency [15] of the same compound?
**A.** 2.73 µM (active)

**Q.** And the activity change, positive = activation [19]?
**A.** -41.1%

**Q.** What about the Potency [5] of the same compound?
**A.** 17.4 µM (active)

**Q.** And the Potency [6]?
**A.** inactive

**Q.** And the Potency [8]?
**A.** 19.5 µM (active)

**Q.** What about the Potency [9] of the same compound?
**A.** 27.5 µM (active)

**Q.** What about the Potency [10] of the same compound?
**A.** 8.71 µM (active)

**Q.** And the Potency [11]?
**A.** inactive

**Q.** What about the Potency [18] of the same compound?
**A.** inactive

**Q.** What about the Potency [17] of the same compound?
**A.** 19.5 µM (active)

**Q.** And the Potency [12]?
**A.** inactive

**Q.** And the Potency [14]?
**A.** inactive

**Q.** Which Potency [3] does the source give for `OCc1cc(C(O)CNCCCCCCOCCCCc2ccccc2)ccc1O` (stereo not given) here?
**A.** inactive

**Q.** And the Potency [15]?
**A.** 21.1 µM (active)

**Q.** And the activity change, positive = activation [19]?
**A.** -29.9% [at 42.5 µM]

**Q.** What about the Potency [5] of the same compound?
**A.** 21.3 µM (active)

**Q.** What about the Potency [6] of the same compound?
**A.** inactive

**Q.** What about the Potency [16] of the same compound?
**A.** inactive

**Q.** And the Potency [10]?
**A.** 23.9 µM (active)

**Q.** And the Potency [18]?
**A.** 23.9 µM (active)

**Q.** What about the Potency [12] of the same compound?
**A.** 23.9 µM (active)

**Q.** And the Potency [14]?
**A.** inactive

**Q.** With `CCCCOC(=O)CCCCCCCC(=O)OCCCC` as the compound, how does the Potency [2] read?
**A.** inactive

**Q.** And the Potency [3]?
**A.** inactive

**Q.** What about the Potency [15] of the same compound?
**A.** inactive

**Q.** What about the activity change, positive = activation [19] of the same compound?
**A.** 2.99%

**Q.** And the Potency [4]?
**A.** inactive

**Q.** And the Potency [5]?
**A.** inactive

**Q.** And the Potency [6]?
**A.** inactive

**Q.** What about the Potency [7] of the same compound?
**A.** inactive

**Q.** And the Potency [8]?
**A.** inactive

**Q.** And the Potency [9]?
**A.** inactive

**Q.** And the Potency [16]?
**A.** inactive

**Q.** And the max response [10]?
**A.** 2.76%

**Q.** And the Potency [11]?
**A.** inactive

**Q.** What about the Potency [18] of the same compound?
**A.** inactive

**Q.** What about the Potency [17] of the same compound?
**A.** inactive

**Q.** What about the Potency [12] of the same compound?
**A.** inactive

**Q.** What about the Potency [13] of the same compound?
**A.** inactive

**Q.** What about the Potency [14] of the same compound?
**A.** inactive

**Q.** With `C=C1C(=C/C=C2\CCC[C@]3(C)[C@@H]([C@H](C)/C=C/[C@@H](O)C4CC4)CC[C@@H]23)C[C@@H](O)C[C@@H]1O` as the compound, how does the Potency [15] read?
**A.** 13.3 µM (active)

**Q.** What about the Potency [4] of the same compound?
**A.** inactive

**Q.** What about the Potency [5] of the same compound?
**A.** 16.9 µM (active)

**Q.** And the Potency [6]?
**A.** inactive

**Q.** What about the Potency [9] of the same compound?
**A.** 19 µM (active)

**Q.** What about the Potency [16] of the same compound?
**A.** inactive

**Q.** And the Potency [10]?
**A.** 8.49 µM (active)

**Q.** What about the Potency [11] of the same compound?
**A.** inactive

**Q.** What about the Potency [17] of the same compound?
**A.** inactive

**Q.** And the Potency [12]?
**A.** inactive

**Q.** What about the Potency [13] of the same compound?
**A.** inactive

**Q.** And the Potency [14]?
**A.** inactive

**Q.** Which Potency [2] does the source give for `CC(=O)c1ccc2c(c1)N(CCCN1CCC(CCO)CC1)c1ccccc1S2` here?
**A.** inactive

**Q.** What about the Potency [3] of the same compound?
**A.** inactive

**Q.** What about the Potency [4] of the same compound?
**A.** inactive

**Q.** What about the Potency [5] of the same compound?
**A.** 21.3 µM (active)

**Q.** And the Potency [6]?
**A.** inactive

**Q.** What about the Potency [7] of the same compound?
**A.** inactive

**Q.** And the Potency [8]?
**A.** 23.9 µM (active)

**Q.** And the Potency [10]?
**A.** 21.3 µM (active)

**Q.** And the Potency [11]?
**A.** inactive

**Q.** What about the Potency [18] of the same compound?
**A.** 21.3 µM (active)

**Q.** And the Potency [17]?
**A.** inactive

**Q.** And the Potency [12]?
**A.** 23.9 µM (active)

**Q.** What about the Potency [14] of the same compound?
**A.** inactive

**Q.** Which Potency [2] does the source give for `COc1ccc(S(=O)(=O)N2C(=O)[C@@](c3ccccc3OC)(N3C[C@H](O)C[C@H]3C(=O)N(C)C)c3cc(Cl)ccc32)c(OC)c1` here?
**A.** inactive

**Q.** What about the Potency [5] of the same compound?
**A.** 49 µM (active)

**Q.** And the Potency [6]?
**A.** inactive

**Q.** What about the Potency [8] of the same compound?
**A.** inactive

**Q.** And the Potency [10]?
**A.** 49 µM (active)

**Q.** And the Potency [11]?
**A.** inactive

**Q.** What about the Potency [18] of the same compound?
**A.** inactive

**Q.** And the Potency [12]?
**A.** inactive

**Q.** And the Potency [13]?
**A.** inactive

**Q.** And the Potency [14]?
**A.** inactive

From PubChem BioAssay (Tox21)
